Active and inactive are the calls of the source. Unless noted, the call rests on the fitted dose curve; in most records, active means well fitted curve in the direction sought with a large enough effect in the repeat runs; inconclusive means weak or mixed curves; inactive means flat fitted curve, though single readings scatter.

Assay [1] is described as follows: qHTS assay to test for compound auto fluorescence at 535 nm (green) in HEK293 cells (AID 720680). A general note: Quantitative high-throughput screening tests each substance at several concentrations.
Assay [2] is described as follows: qHTS assay to test for compound auto fluorescence at 460 nm (blue) in HEK293 cell free culture (AID 720681). A digest of the protocol: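 Compounds were added to cell-free DMEM with 10% FBS and fluorescence read directly. The blue channel used 405 nm excitation and 460 nm emission, with triamterene as the reference fluorophore.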
The nature of assay [3]: qHTS assay to test for compound auto fluorescence at 535 nm (green) in HEK293 cell free culture (AID 720682). A digest of the protocol: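 Using fluorescein as calibrant, autofluorescence was quantified at 485/535 nm in cell-free DMEM containing 10% FBS after pintool addition of compound or vehicle.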
The nature of assay [4]: qHTS assay to test for compound auto fluorescence at 590 nm (red) in HEK293 cell free culture (AID 720683). In outline:
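Cell-free wells of DMEM with 10% FBS received compound, and intrinsic fluorescence was read at excitation/emission 540/590 nm. Values expressed as equivalence to Rose Bengal sodium.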

Assay [5] is described as follows: qHTS assay to test for compound auto fluorescence at 590 nm (red) in HepG2 cell free culture (AID 720684). A digest of the protocol: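 Rose Bengal sodium served as the reference for red signal. Test compounds were dispensed into serum-containing MEM (10% FBS) without cells, and plates were read at 540/590 nm.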
Assay [6] can be described thus: qHTS assay to test for compound auto fluorescence at 460 nm (blue) in HepG2 cell free culture (AID 720685). A digest of the protocol:
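Cell-free plates of MEM plus 10% FBS received 23 nL compound or DMSO vehicle; blue-channel (405/460 nm) intensity scored against triamterene as reference fluorophore.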

A short description of assay [7]: qHTS assay to test for compound auto fluorescence at 535 nm (green) in HepG2 cell free culture (AID 720686).
Assay [8] is described as follows: qHTS assay to test for compound auto fluorescence at 460 nm (blue) in HepG2 cells (AID 720687). A digest of the protocol: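 HepG2 cells in MEM with 10% FBS, attached overnight at 37 C, were exposed to compound or DMSO for 1 hr at 37 C, 5% CO2. Blue fluorescence was read at 405/460 nm, with triamterene as reference fluorophore.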
For assay [9], the target named is Glucocorticoid receptor (Homo sapiens) (UniProt P04150). In words: qHTS assay to identify small molecule agonists of the glucocorticoid receptor (GR) signaling pathway (AID 720691; active means well fitted activation curve with a large enough effect in the signal ratio in the repeat runs, not every such curve was filed as active; inconclusive means weak or mixed curves, or effect the other way; inactive means no such curve, though single readings can be large or run the other way; the % refers to the signal ratio; further: potency means the concentration at half of the fitted maximal effect). Conditions: GR-bla HeLa, beta-lactamase reporter ratio, 18 h; activation: at 62.4 µM (top of the series). A digest of the protocol: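 Agonist-mode qHTS in HeLa cells stably expressing a glucocorticoid-response-element beta-lactamase reporter. Fluorescence intensity read with FRET substrate (2 h, room temperature) after 18 h compound treatment at 37 C.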
Chain of Glucocorticoid receptor (Homo sapiens) (P04150 whole entry, looked up): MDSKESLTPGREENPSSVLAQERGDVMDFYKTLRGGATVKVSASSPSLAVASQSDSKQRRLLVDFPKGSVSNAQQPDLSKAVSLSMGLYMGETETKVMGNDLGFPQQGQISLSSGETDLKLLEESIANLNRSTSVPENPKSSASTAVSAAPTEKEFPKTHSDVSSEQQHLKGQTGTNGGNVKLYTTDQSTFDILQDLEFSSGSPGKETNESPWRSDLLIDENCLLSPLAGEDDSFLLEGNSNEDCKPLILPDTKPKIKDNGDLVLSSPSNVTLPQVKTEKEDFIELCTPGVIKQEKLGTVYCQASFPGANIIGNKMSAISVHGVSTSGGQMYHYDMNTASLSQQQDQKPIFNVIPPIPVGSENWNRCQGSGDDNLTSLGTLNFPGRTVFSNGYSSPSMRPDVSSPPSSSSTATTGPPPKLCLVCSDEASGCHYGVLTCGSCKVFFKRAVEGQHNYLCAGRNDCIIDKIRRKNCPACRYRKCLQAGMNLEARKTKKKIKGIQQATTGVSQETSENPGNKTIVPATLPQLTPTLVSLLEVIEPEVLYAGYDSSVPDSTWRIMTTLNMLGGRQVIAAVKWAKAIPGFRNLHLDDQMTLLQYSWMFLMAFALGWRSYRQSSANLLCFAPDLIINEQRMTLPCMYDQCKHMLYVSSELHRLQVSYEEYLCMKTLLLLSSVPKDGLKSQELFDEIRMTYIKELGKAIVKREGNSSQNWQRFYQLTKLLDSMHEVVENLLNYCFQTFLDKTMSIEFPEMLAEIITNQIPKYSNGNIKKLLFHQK

`N[C@H](CCC(=O)O)C(=O)O`: the Potency entry in assay [1], in assay [2], in [3], in assay [4], in assay [5] and in assay [7] was “inactive” throughout. Moreover, the Potency result in assay [9] was “inactive”. Also, the compound was called inactive in assay [6] and in assay [8].
For `CCOc1ccc(N=Nc2ccc(N)cc2N)cc1`, the Potency entry in assay [1], in assay [2], in assay [3], in assay [4], in assay [5] and in [7] was “inactive” in each case. Further, the outcome in assay [6] and in assay [8] was inactive.
For the compound `CC[C@H](C)[C@H]1O[C@]2(CC[C@@H]1C)C[C@@H]1C[C@@H](C/C=C(\C)[C@@H](O[C@H]3C[C@H](OC)[C@@H](O[C@H]4C[C@H](OC)[C@@H](O)[C@H](C)O4)[C@H](C)O3)[C@@H](C)/C=C/C=C3\CO[C@@H]4[C@H](O)C(C)=C[C@@H](C(=O)O1)[C@]34O)O2`, the Potency result in [1], in assay [2], in assay [3], in assay [4], in [5] and in assay [7] was “inactive” each time. Also, the call in [6] and in assay [8] was inactive.
Consider `CC(CN(C)C)CN1c2ccccc2Sc2ccc(C(F)(F)F)cc21` (stereo unspecified), for which the Potency result in [1], in assay [2], in [3], in [4], in assay [5] and in assay [7] was “inactive” in each case. The Potency result in [9] was “inactive”. Further, the compound was classed as inactive in [6] and in assay [8].
For the compound `O=C(O)[C@@H](O)[C@H](O)[C@H](O)[C@@H](O)C(=O)O` (tested in a mixture with another compound), the Potency entry in [1], in [2], in assay [3], in [4], in assay [5] and in assay [7] was “inactive” throughout. In addition, the outcome in assay [6] and in [8] was inactive.
On to `COc1cc(C)c(/C=C/C(C)=C/C=C/C(C)=C/C(=O)O)c(C)c1C`, for which the Potency result in [1], in [2], in assay [3], in assay [4], in [5] and in [7] was “inactive” throughout. Further, the Potency entry in assay [9] was “inactive”. For the same compound, the compound was called inactive in assay [6] and in assay [8].
`C[C@H](/C=C/[C@H](C)C(C)(C)O)[C@H]1CC[C@H]2/C(=C/C=C3C[C@@H](O)C[C@H](O)C3)CCC[C@]12C`: the Potency result in assay [1], in assay [2], in assay [3], in assay [4], in assay [5] and in assay [7] was “inactive” throughout. The Potency result in assay [9] is “inactive”. The call in assay [6] and in assay [8] was inactive.
For the compound `CO[C@H]1C[C@H](O[C@H]2[C@H](C)[C@@H](O[C@@H]3O[C@H](C)C[C@H](N(C)C)[C@H]3OC(C)=O)[C@@H](C)C[C@]3(CO3)C(=O)[C@H](C)[C@@H](OC(C)=O)[C@@H](C)[C@@H](C)OC(=O)[C@@H]2C)O[C@@H](C)[C@@H]1OC(C)=O`, the Potency result in [1], in assay [2], in [3], in [4], in assay [5] and in assay [7] was “inactive” each time. Further, the call in assay [6] and in [8] was inactive.
In the case of `CC(C)N1CCN(c2ccc(OC[C@H]3CO[C@](Cn4cncn4)(c4ccc(Cl)cc4Cl)O3)cc2)CC1`, the Potency entry in assay [1], in [2], in assay [3], in assay [4], in assay [5] and in assay [7] was “inactive” throughout. Moreover, the compound was called inactive in assay [6] and in [8].
For the compound `CCCCCCCCCCCC(=O)OC[C@@H](O)C1OC[C@H](O)[C@H]1O` (stereo partly specified), the Potency entry in [1], in [2], in assay [3], in [4], in assay [5] and in assay [7] was “inactive” in each case. In [9], the Potency entry was “inactive”. Moreover, the call in assay [6] and in assay [8] was inactive.
Regarding `CSc1nc2cc(Oc3cccc(Cl)c3Cl)c(Cl)cc2[nH]1`, the Potency entry in [1], in assay [2], in assay [3], in assay [4], in assay [5] and in [7] was “inactive” throughout. Also, the outcome in [6] and in assay [8] was inactive.
With `Cc1ccc(C2(O)CCN(CCCC(=O)c3ccc(F)cc3)CC2)cc1`, the Potency entry in [1], in [2], in [3], in assay [4], in [5] and in [7] was “inactive” throughout. Besides, the outcome in assay [6] and in assay [8] was inactive.
With `CN1CCc2c(c3ccccc3n2Cc2ccccc2)C1`, the Potency result in assay [1], in assay [2], in assay [3], in assay [4], in assay [5] and in [7] was “inactive” throughout. The compound was classed as inactive in assay [6] and in assay [8].
Consider `CC1CC(OC(=O)C(O)c2ccccc2)CC(C)(C)C1` (stereo unspecified), for which the Potency entry in [1], in assay [2], in assay [3], in assay [4], in [5] and in assay [7] was “inactive” throughout. Besides, the compound was called inactive in [6] and in assay [8].
`COc1cc(NCCCC(C)N)c2ncccc2c1` (stereo unspecified): the Potency entry in assay [1], in [2], in assay [3], in [4], in assay [5] and in [7] was “inactive” each time. Besides, in [9], the Potency result was “inactive”. In addition, the compound was classed as inactive in assay [6] and in [8].
For the compound `C[C@@H]1C[C@H]2[C@@H]3CCC4=CC(=O)C=C[C@]4(C)[C@@]3(F)[C@@H](O)C[C@]2(C)[C@@]1(O)C(=O)COC(=O)c1cccc(S(=O)(=O)O)c1`, the Potency result in [1], in [2], in [3], in assay [4], in assay [5] and in [7] was “inactive” throughout. The outcome in assay [6] and in assay [8] was inactive. In [9], the Potency was 338 nM [inconclusive] (active).
As to `C=Cc1c(C)c2cc3nc(cc4[nH]c(cc5nc(cc1[nH]2)C(C)=C5CCC(=O)OC)c(CCC(=O)O)c4C)[C@@]1(C)C3=CC=C(C(=O)OC)[C@H]1C(=O)OC`, the Potency result in [1], in [2], in assay [3], in [4], in assay [5] and in [7] was “inactive” in each case. Further, in [9], the Potency entry is “inactive”. Also, the compound was classed as inactive in assay [6] and in [8].
Take `CCCCCCCCCCCCCCCCCCCCCC(=O)Nc1ccn([C@@H]2O[C@H](CO)[C@@H](O)[C@@H]2O)c(=O)n1`: the Potency entry in assay [1], in assay [2], in assay [3], in [4], in assay [5] and in [7] was “inactive” throughout. Also, the Potency result in assay [9] was “inactive”. The result in [6] and in assay [8] was inactive.
Consider `COc1ccc2c(=O)c(C)c(-c3ccccc3)oc2c1CN(C)C`, for which the Potency result in [1], in [2], in [3], in [4], in assay [5] and in [7] was “inactive” in each case. Moreover, the Potency entry in [9] was “inactive”. Further, the compound was called inactive in assay [6] and in assay [8].
Regarding `O=C1/C(=C\c2cccs2)CCC/C1=C\c1cccs1`, the Potency result in assay [1], in assay [2], in assay [3], in [4], in [5] and in assay [7] was “inactive” throughout. Also, the Potency result in [9] is “inactive”. In addition, the call in assay [6] and in [8] was inactive.

The values are drawn from PubChem BioAssay (Tox21).
